The target in test [1] is Catechol O-methyltransferase (Homo sapiens) (UniProt P21964). The test is described as follows: Confirmatory Screen for Target Class Profiling of Small Molecule Inhibitors of Methyltransferases (AID 1745852; calls by dose curve; also: potency is read from the fitted curve at half-maximal effect; as to activity change, negative = inhibition: % is scaled to controls: 0 for no effect and ±100 for the full control effect). The settings on record: MTase-Glo luminescence, SAH detection, recombinant enzyme; measured here: COMT max response; stronger effect = lower value.
Sequence of Catechol O-methyltransferase (Homo sapiens) (P21964 whole entry, looked up): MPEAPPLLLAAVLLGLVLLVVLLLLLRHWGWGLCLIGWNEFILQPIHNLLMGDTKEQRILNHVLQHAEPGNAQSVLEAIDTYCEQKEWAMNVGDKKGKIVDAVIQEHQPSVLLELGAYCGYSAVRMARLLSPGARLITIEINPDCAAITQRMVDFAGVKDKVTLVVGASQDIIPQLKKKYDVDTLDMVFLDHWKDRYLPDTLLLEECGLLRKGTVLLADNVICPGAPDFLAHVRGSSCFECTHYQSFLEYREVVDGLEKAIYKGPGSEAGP
Test [2] deals with Guanidinoacetate N-methyltransferase (Homo sapiens) (UniProt Q14353). Described as above. The following applies: MTase-Glo luminescence, SAH detection, recombinant enzyme; activity change, negative = inhibition: at 57.3 µM (top of the series) unless noted; series mostly up to 57.3 µM.
The target of test [3] is Nicotinamide N-methyltransferase (Homo sapiens) (UniProt P40261). The test is described as above. The settings on record: MTase-Glo luminescence, SAH detection, recombinant enzyme; measured here: NNMT max response; stronger effect = lower value.
Sequence of Nicotinamide N-methyltransferase (Homo sapiens) (P40261 whole entry, looked up): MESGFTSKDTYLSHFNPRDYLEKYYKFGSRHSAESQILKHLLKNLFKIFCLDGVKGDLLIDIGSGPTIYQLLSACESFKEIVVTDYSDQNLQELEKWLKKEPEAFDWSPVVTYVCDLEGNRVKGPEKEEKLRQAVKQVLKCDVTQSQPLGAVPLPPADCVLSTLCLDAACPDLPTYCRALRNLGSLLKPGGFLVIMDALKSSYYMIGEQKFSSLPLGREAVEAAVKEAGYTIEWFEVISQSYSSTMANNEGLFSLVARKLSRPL
Test [4] addresses Phenylethanolamine N-methyltransferase (Homo sapiens) (UniProt P11086). Described as above. The settings on record: MTase-Glo luminescence, SAH detection, recombinant enzyme; measured here: PNMT max response; stronger effect = lower value.
Test [5] deals with Glutathione peroxidase 1 (Homo sapiens) (UniProt P07203). Nature of the test: Primary qHTS Assay for Inhibitors of Recombinant Selenoprotein Glutathione Peroxidase 1 (GPX1) (AID 1845191). Also: nearly all actives have a fitted effect of over 65% in size. As to activity, negative = inhibition: % is scaled to controls: 0 for no effect and ±100 for the full control effect. The following applies: recombinant GPX1, GR-coupled NADPH fluorescence, 15 min; series mostly up to 48.8 µM. In outline:
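GR-coupled assay: compounds preincubated 30 min at room temperature with GPX1, then reaction started with CHP; final 10 nM GPX1, 1 mM GSH, 0.5 mM CHP, 0.5 mM NADPH, 100 nM GR, 0.01% BSA, pH 7.5 Tris buffer. NADPH fluorescence (340/450 nm) read at 0 and 15 min.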

Test [6] addresses Phospholipid hydroperoxide glutathione peroxidase GPX4 (Homo sapiens) (UniProt P36969). The test is described as follows: Primary qHTS Assay for Inhibitors of Recombinant Selenoprotein Glutathione Peroxidase 4 (GPX4) (AID 1845192). Also: nearly all actives have a fitted effect of over 65% in size. As to activity change, negative = inhibition: % is scaled to controls: 0 for no effect and ±100 for the full control effect. The following applies: recombinant GPX4, GR-coupled NADPH fluorescence, 15 min; series mostly up to 50 µM. In outline:
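GR-coupled assay: recombinant GPX4 preincubated 30 min with compound at room temperature; final 200 nM GPX4, 1 mM GSH, 0.5 mM cumene hydroperoxide, 0.5 mM NADPH, 100 nM GR, 0.01% BSA, pH 7.5 Tris. NADPH fluorescence (340/450 nm) read at 0 and 15 min.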

Test [7] deals with Luciferin 4-monooxygenase (Photinus pyralis) (UniProt P08659). The test is described as follows: Primary firefly luciferase (FLuc) qHTS assay for identification of artifact compounds. (AID 1845220). Also: nearly all actives have a fitted effect of over 60% in size.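 As to activity change, negative = inhibition: plate controls were DMSO vehicle for no effect and no enzyme for full effect.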 The settings on record: purified firefly luciferase, luminescence, 5 min; series mostly up to 54.1 µM. In a few lines: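 D-luciferin and ATP (10 uM each, final) in Tris acetate buffer pH 7.6 were incubated with compounds for 15 min at room temperature. The reaction was started with 10 nM Photinus pyralis luciferase and luminescence read after 5 min. Percent inhibition was fitted to a 4-parameter Hill equation.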

Test [8] is described as follows: Primary fluorescence-based thiol-reactive (MSTI) qHTS assay for identification of artifact compounds. (AID 1845221). Also: nearly all actives have a fitted effect of over 65% in size. Also: potency is read from the fitted curve at half-maximal effect.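 As to activity change, negative = thiol reactive: thiol-reactive compounds lower the probe fluorescence signal.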 The settings on record: MSTI thiol-reactivity probe, 1 h; series mostly up to 53.8 µM. In a few lines: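 A multi-concentration qHTS design tested compounds against 4 uM MSTI, pH 7.4 phosphate-buffered saline. Plates were protected from light for 1 h at room temperature before imaging fluorescence.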

In test [9] the test system is Nanoluciferase (engineered Oplophorus gracilirostris luciferase). Nature of the test: Primary Nanoluciferase (NLuc) qHTS assay for identification of artifact compounds. (AID 1845222).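 Also: 0% = DMSO and -100% = no enzyme.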 The following applies: NLuc-conditioned medium, Nano-Glo luminescence, 5 min; series mostly up to 54.1 µM. In a few lines: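 Diluted conditioned medium from NLuc-expressing S16 cells treated with compounds for 15 min at room temperature, then Nano-Glo substrate added; luminescence read after 5 min. Percent inhibition versus no-enzyme and DMSO controls fitted to 4-parameter Hill equation.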

The nature of test [10]: Primary redox qHTS assay for identification of artifact compounds. (AID 1845223).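 Also: 0% = DMSO and 100% = reference compound.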 The settings on record: Amplex Red/HRP redox cycling with DTT, fluorescence; series mostly up to 53.8 µM. In outline:
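Amplex Red (25 uM) and HRP (250 mU/mL) in HBSS, with compounds for 15 min, then 250 uM DTT for 30 min, room temperature, dark. Fluorescence 525/598 nm read; normalized to DMSO and 10 uM DA3003; Hill fit.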

Results on 14 molecules are retold here after PubChem BioAssay (NCATS).

Inconclusive results are not listed. Activity calls are given as the source filed them. Unless noted, calls follow the shape of the dose curve; as a rule, active = well fitted curve in the direction sought with a large enough effect; inconclusive = small, poorly fitted or top-dose-only effect, or another doubt; inactive = no such curve, though single readings can be large; an effect the other way counts as inactive or inconclusive.

Sequence of Phenylethanolamine N-methyltransferase (Homo sapiens) (P11086 whole entry, looked up): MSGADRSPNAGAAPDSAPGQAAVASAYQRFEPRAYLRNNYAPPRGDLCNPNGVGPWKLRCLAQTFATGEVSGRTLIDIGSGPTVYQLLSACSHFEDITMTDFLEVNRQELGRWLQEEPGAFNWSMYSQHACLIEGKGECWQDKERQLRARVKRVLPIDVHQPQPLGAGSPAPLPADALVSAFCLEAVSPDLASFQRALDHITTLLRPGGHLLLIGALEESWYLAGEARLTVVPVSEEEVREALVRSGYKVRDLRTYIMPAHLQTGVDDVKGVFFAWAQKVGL
Sequence of Phospholipid hydroperoxide glutathione peroxidase GPX4 (Homo sapiens) (P36969 whole entry, looked up): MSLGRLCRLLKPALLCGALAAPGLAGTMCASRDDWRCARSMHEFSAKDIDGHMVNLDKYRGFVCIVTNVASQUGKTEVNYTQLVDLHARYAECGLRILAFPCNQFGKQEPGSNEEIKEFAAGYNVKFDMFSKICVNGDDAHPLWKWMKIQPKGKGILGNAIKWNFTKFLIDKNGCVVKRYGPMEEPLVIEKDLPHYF
Sequence of Glutathione peroxidase 1 (Homo sapiens) (P07203 whole entry, looked up): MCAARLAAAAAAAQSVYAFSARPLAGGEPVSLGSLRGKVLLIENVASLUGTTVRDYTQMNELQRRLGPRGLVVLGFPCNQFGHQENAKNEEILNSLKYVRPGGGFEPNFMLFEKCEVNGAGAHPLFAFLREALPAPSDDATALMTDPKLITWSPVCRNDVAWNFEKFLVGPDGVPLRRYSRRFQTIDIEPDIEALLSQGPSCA

As to `CC(=O)NCCCCn1c2c(c3ccccc31)C(=O)NCC2`, the activity in [1] was -9.83%; in test [3], -4.05%; in test [4], -4.46%. The activity change, negative = inhibition in test [2] is -8.34%. Further, the Potency result in test [5], in test [6], in [7], in test [8], in test [9] and in test [10] was “inactive” in each case.
For the molecule `C=C1C(O[C@@H]2O[C@H](CO)[C@@H](O)[C@H](O)[C@@H]2O)CC2C(C)(C)C(O)CCC2(C)C1CC/C(C)=C\CO` (some centres undefined), the activity in test [1] was -63.2%; in test [3], 3.48%; in test [4] it was 0.548%. In addition, in test [2], the activity change, negative = inhibition amounted to 0% [at 29.8 µM]. In addition, the Potency result in test [5], in test [6], in test [7], in test [8], in [9] and in test [10] was “inactive” throughout.
For `CCc1nc(C(N)=O)c(Nc2ccc(N3CCC(N4CCN(C)CC4)CC3)c(OC)c2)nc1NC1CCOCC1`, the activity is -34.5% in test [1], -16.4% in test [3] and -59.8% in [4]. Besides, the Potency in [2] is 26.6 µM (active). Moreover, the Potency entry in test [5], in [6], in test [7], in [9] and in test [10] was “inactive” each time.
`Cc1[nH]cnc1C1CCN(c2nc3cccc4c3n2CCC4=O)CC1`: the figures for the activity in [1], in test [3] and in [4] were 1.4%, -9.9% and 1.15%, respectively. In [2], the activity change, negative = inhibition stood at 0.0241%. In addition, the Potency result in test [5], in test [6], in test [7], in test [8], in test [9] and in test [10] was “inactive” each time.
Take `O=C(O[C@@H]1O[C@H](CO)[C@@H](O)[C@H](O)[C@H]1O)c1c(O)cc(O)cc1/C=C/c1ccccc1`: the values for the activity in test [1], in test [3] and in test [4] were -66.4%, -2.64% and -9.3%, respectively. Moreover, the activity change, negative = inhibition in test [2] worked out at 2.61% [at 29.8 µM]. Moreover, the Potency entry in [5], in test [6], in [7] and in [10] was “inactive” each time. The Potency in test [8] was 7.33 µM (active).
In the case of `C=C1[C@H]2[C@H](O[C@@H]3O[C@H](COC(=O)/C=C/c4cc(OC)c(O)c(OC)c4)[C@@H](O)[C@H](O)[C@H]3O)OC=C(C(=O)O)[C@H]2C[C@@H]1O`, the activity was -50.9% in test [1], 0% in test [3] and 5.16% in test [4]. For the same molecule, the activity change, negative = inhibition in test [2] worked out at 0% [at 19.1 µM]. For the same molecule, the Potency entry in test [5], in test [6], in [7], in test [9] and in [10] was “inactive” in each case. In addition, the Potency in test [8] is 7.07 µM (active).
Consider `CC1CC(O)C2(C)C(C(=O)O)=CCCC2C1(C)CCc1ccoc1` (centres undefined), for which the activity in test [1] is -89.3%; in test [3], 2.05%; in [4], 2.03%. In test [2], the activity change, negative = inhibition amounted to 2.37%. The Potency result in [5], in test [6], in test [7], in test [8] and in [9] was “inactive” in each case.
Turning to `COc1cc(/C=C/c2cc(O)cc(O[C@@H]3O[C@H](CO)[C@@H](O)[C@H](O)[C@H]3O)c2)ccc1O`, the values for the activity in test [1], in [3] and in test [4] were -45%, -2.24% and 1.65%, respectively. Besides, in test [2], the activity change, negative = inhibition stood at 0.569% [at 29.8 µM]. The Potency entry in test [5], in test [6], in test [7], in [8], in test [9] and in test [10] was “inactive” throughout.
Consider `CC1=CC(=O)C2C(C)(C)CCCC2(C)C12CCC1(COC(=O)C1)O2` (centres undefined), for which the activity is -85.5% in [1], -1.78% in [3] and 3.04% in [4]. Further, in test [2], the activity change, negative = inhibition amounted to 2.41%. Besides, the Potency entry in test [5], in test [6], in [7], in [9] and in test [10] was “inactive” in each case. Also, the Potency in [8] is 7.36 µM (active).
Turning to `CC1(C)CCC2(C(=O)OC3OC(COC4OC(CO)C(O)C(O)C4O)C(O)C(O)C3O)CCC3(C)C(=CCC4C5(C)CCC(O)C(C)(C(=O)O)C5CCC43C)C2C1O` (centres undefined), the activity in test [1] was -59.6%; in test [3], -5.22%; in [4], -5.74%. In addition, the activity change, negative = inhibition is 2.03% [at 19.1 µM] in [2] and 2.78% [at 11.6 µM] (inactive) in test [7]. Moreover, the Potency result in [5] and in test [6] was “inactive” in each case. Moreover, the activity change, negative = thiol reactive in [8] is 16.4% [at 11.5 µM] (inactive). The activity, negative = inhibition in test [9] is 2.66% [at 11.6 µM] (inactive).
Take `CC(CCC1C(C(=O)O)=CC(=O)CC1(C)C)O[C@@H]1O[C@H](CO)[C@@H](O)[C@H](O)[C@H]1O` (some centres undefined): the values for the activity in [1], in test [3] and in test [4] were -82.7%, -5.15% and -4.16%, respectively. The activity change, negative = inhibition in [2] is -6.33%. Moreover, the Potency entry in test [5], in test [6], in [7], in test [9] and in [10] was “inactive” throughout. The Potency in [8] is 5.85 µM (active).
As to `C=C(C)[C@H]1C[C@@H](O)C(=C)CC[C@@H](O)C(=C)[C@@H](O)C1`, the activity was -67% in test [1], 4.34% in test [3] and 4.62% in test [4]. Also, the activity change, negative = inhibition in test [2] was 0%. Further, the Potency entry in test [5], in test [6], in test [7] and in [10] was “inactive” each time. Further, the Potency in test [8] was 11.9 µM (active).
`COc1cc(N2CCC(O)CC2)ccc1Nc1cc(Nc2ccccc2S(=O)(=O)C(C)C)c2cc[nH]c2n1`: the activity is 2.25% in test [1], -6.54% in [3] and 0.382% in [4]. Also, the activity change, negative = inhibition in [2] worked out at 0%. Besides, the Potency entry in test [5], in [6], in test [7], in test [9] and in test [10] was “inactive” each time. For the same molecule, the Potency in [8] was 0.927 µM (active).
As for `CCN(c1cc(C#CCN2CCOCC2)cc(C(=O)NCc2c(C)cc(C)[nH]c2=O)c1C)C1CCC(N(C)CCOC)CC1` (centres undefined), the activity in [1] was 15%; in [3], -20.4%; in test [4], 4.61%. Besides, in test [2], the activity change, negative = inhibition came to 3.71%. For the same molecule, the Potency entry in [5], in test [6], in [7], in [8] and in test [9] was “inactive” in each case.
